Drawing on PubChem BioAssay AID1645855 (Buhrlage Lab, Dana-Farber Cancer Institute and Novartis …, 2021), this text covers inhibition for 92 compounds.

One may read the inhibition as the relative decrease from the control value, in per cent.

In all, about 47,000 compounds went through this assay and about 3,100 (6.6%) were called active. For the sample, actives were picked, then their nearest neighbours and some compounds at random. A number with no mark means an inactive call. Cut-off read from the data, not from the text of the source: active = inhibition above about 30%; inactive = the rest.

Chain of Ubiquitin carboxyl-terminal hydrolase 17-like protein 5 (Homo sapiens) (A8MUK1 whole entry, looked up): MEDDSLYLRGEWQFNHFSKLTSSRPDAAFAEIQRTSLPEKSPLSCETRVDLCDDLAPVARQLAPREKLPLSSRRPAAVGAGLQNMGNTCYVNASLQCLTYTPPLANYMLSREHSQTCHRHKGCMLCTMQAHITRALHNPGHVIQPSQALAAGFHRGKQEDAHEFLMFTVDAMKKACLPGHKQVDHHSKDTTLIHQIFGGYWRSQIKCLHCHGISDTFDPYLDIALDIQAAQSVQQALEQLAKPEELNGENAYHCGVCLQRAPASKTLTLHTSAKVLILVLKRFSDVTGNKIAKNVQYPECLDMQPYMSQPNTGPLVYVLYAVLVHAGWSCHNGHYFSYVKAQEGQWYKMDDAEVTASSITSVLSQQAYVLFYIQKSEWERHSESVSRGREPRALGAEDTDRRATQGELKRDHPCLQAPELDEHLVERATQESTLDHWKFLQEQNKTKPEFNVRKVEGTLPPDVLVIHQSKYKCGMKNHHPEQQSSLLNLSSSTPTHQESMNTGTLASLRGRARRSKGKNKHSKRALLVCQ

This test concerns the target Ubiquitin carboxyl-terminal hydrolase 17-like protein 5 (Homo sapiens) (UniProt A8MUK1). In words: blocks human USP17 ubiquitin-rhodamine cleavage (AID 1645855). The following applies: purified USP17, Ub-rhodamine cleavage fluorescence, 3 h; at 50 µM; active compounds read high.
For the compound `Cn1c(=O)c2ncn(CC(=O)Nc3ccc(-c4nc5ccccc5o4)cc3)c2n(C)c1=O`, the inhibition is 8.05%.

As for `Cc1nn(-c2ccccc2)c(C)c1S(=O)(=O)Nc1ccccc1C(N)=O`, the inhibition is 7.84%. As for `O=C(NCc1cccnc1)[C@@H]1CC[C@@H]2[C@@H](CCN2c2ncc(F)cn2)O1`, the inhibition is -63.6%. With `C=C(NC(=O)C(=C)NC(=O)c1csc(C2=N[C@@H]3c4csc(n4)[C@H]4NC(=O)c5csc(n5)[C@H]([C@](C)(O)[C@@H](C)O)NC(=O)C5CSC(=N5)/C(=C/C)NC(=O)C([C@@H](C)O)NC(=O)c5csc(n5)[C@]3(CC2)NC(=O)[C@H](C)NC(=O)C(=C)NC(=O)[C@H](C)NC(=O)C([C@@H](C)CC)NC2C=Cc3c(C(C)O)cc(nc3[C@H]2O)C(=O)OC4C)n1)C(N)=O` (some centres not stated) the figure was 53.2% (active); with `CNC(=O)c1cnc2scc(-c3ccccc3)n2c1=O`, 1.82%. As to `Cc1ccc(Cn2c(C(=O)O)c(CNC(C)CCc3ccccc3)c3ccccc32)cc1` (configuration not stated), the inhibition was -1.67%. As to `COc1cccc(Cc2cncc(C(=O)N3CCNC(=O)C3)c2)c1`, the inhibition is 6.62%. Then `Cc1ccc(C)c(S(=O)(=O)N2CCC(c3nc(C(=O)N(C)C)c(C)o3)CC2)c1`, with -7.71%; and `O=C(CC1C(=O)OCCN1Cc1ccccc1)Nc1cccc(F)c1` (configuration not stated), with -10.1%. On to `Cc1ccc(CNC(=O)c2ccc(-c3cccnc3)nc2)cc1`, for which the inhibition was 9.44%. With `COCCN1C[C@@]23CN(C(=O)NCc4ccccc4)C[C@@H](C[C@@H]2S1(=O)=O)O3` the figure was 12.1%. With `CSc1ncnc2c1sc1nc(-c3ccccc3)c3c(c12)CC(C)(C)OC3` the figure was 3.2%; with `Cc1cccc(N2CC(C)Cn3c2nc2c3c(=O)n(CC(=O)OCc3ccccc3)c(=O)n2C)c1` (configuration not stated), -3.33%; with `O=C(CCc1nnc2ccc(N3CCCCC3)nn12)Nc1ccc(S(=O)(=O)N2CCCCCC2)cc1`, 16.3%. As for `Cc1ccc(NC(=O)C2CCCN(c3ncnc4onc(C)c34)C2)nc1` (configuration not stated), the inhibition is 0.0336%. Then `CC(=O)N1CCCC(c2ccnc(Nc3ccccn3)n2)C1` (configuration not stated), with 6.44%; and `O=C(Nc1ccc(Cl)cc1F)c1cc(-c2ccccn2)n[nH]1`, with 83.2% (active). For `O=C(Nc1ccc(-c2nc3cnccc3o2)c(O)c1)c1ccc(-c2ccccc2)cc1`, the inhibition is 2.32%. With `O=C1N(c2cccc(F)c2)c2ncccc2S(=O)(=O)N1Cc1ccccc1` the figure was 2.92%. Then `CCc1ccc(C(=O)Cn2c(N3CCOCC3)nc3ccccc32)cc1`, with -2.13%; and `O=c1c2cnc(N3CCCCC3)nc2ccn1Cc1cccnc1`, with -8.83%.

Take `COc1cccc(CN2C(=O)c3ccccc3C2C(=O)NCc2ccccc2OC)c1` (configuration not stated): the inhibition is 13.5%. With `O=C1C(O)=C(c2ccc(O)c(O)c2)C(=O)C(O)=C1c1ccccc1` the figure was 57.3% (active); with `COc1ccc(-c2noc(CN(C3CCCCC3)S(=O)(=O)c3ccc(OC)cc3)n2)cc1`, 4.09%. With `Cc1c(Cl)cccc1NC(=O)CCn1cnc2ccccc2c1=O` the figure was 55.3% (active); with `COc1cccc(NC(=O)c2nn(-c3ccc(F)cc3)c(OC)cc2=O)c1`, -0.739%. With `COc1ccccc1CNC(=O)c1c(O)c2cccnc2n(-c2ccccc2)c1=O` the figure was -4.34%; with `COCCN1C[C@H]2COc3cc(OC)ccc3[C@H]2N(C(=O)c2ccc(F)cc2)CCC1=O`, 0.764%. For `CSc1nc2c(c(Nc3ccc(C(C)=O)cc3)n1)CCC2`, the inhibition was 61% (active).

Regarding `Cc1csc(C2(NC(=O)Cc3cc(C)on3)CCCC2)n1`, the inhibition is 31.4% (active). Then `CC(Oc1ccc2c3c(c(=O)oc2c1)CCC3)C(=O)NCC(=O)N1CC[C@@]2(O)CCCC[C@H]2C1` (some centres not stated), with 10.3%; and `CCn1c(=O)c(CCC(=O)N2CCN(c3ccccc3)CC2)nc2c(C)nn(-c3ccccc3)c21`, with 5.12%; and `O=C(Cn1cccc1C(=O)c1ccccc1)NC1CCN(Cc2ccccc2)CC1`, with -2.81%. Then `O=C(NCc1ccccc1)c1noc2c1CCc1sccc1-2`, with 4.73%; and `O=C(Nc1ccccc1[N+](=O)[O-])N1CCN(c2ccc3nnc(-c4ccccc4)n3n2)CC1`, with 12.5%. With `Cc1cc2nc(Cc3ccccc3)cc(=O)n2[nH]1` the figure was -11.5%. Regarding `CC1=C(c2ccc(C)cc2)S(=O)(=O)NC1=NCc1cccc(Br)c1`, the inhibition was 46% (active). Turning to `c1coc(CNc2nc(Nc3cccc4ccccc34)nc3ccccc23)c1`, the inhibition is 83.4% (active). Consider `Cc1cc(NC2CCCCC2)n2ncc(-c3ccc(Cl)cc3)c2n1`, for which the inhibition was -4.39%. As for `Cc1sc(NC(=O)CCc2ccccc2)nc1-c1ccc2c(c1)N(C)C(=O)CO2`, the inhibition is -15.7%. With `CC1=C2C[C@@H]3C(CN4CCN(c5ccccn5)CC4)C(=O)O[C@@H]3C[C@@]2(C)CCC1` (some centres not stated) the figure was -3.81%. Then `O=C(Cn1cccc(-c2nc(-c3ccccc3)no2)c1=O)Nc1ccccc1F`, with 33% (active); and `O=C(CSc1ncc(-c2ccc(F)cc2)[nH]1)N1CCCC1`, with 2.63%; and `O=C(NCc1ccc2c(c1)OCO2)c1ccc(CS(=O)c2ccc(Cl)cc2)o1` (configuration not stated), with -0.0116%. With `O=S(=O)(Cc1ccccc1)N1CC2(CCN(CC3CCCC3)CC2)C1` the figure was 0.208%; with `N#Cc1ccc(Oc2ncnc3ccccc23)cc1`, 4.86%. Consider `Cc1c(CN2CCOC(c3cncc(-c4ccccc4F)n3)C2)cnn1C` (configuration not stated), for which the inhibition was -0.212%. `COc1ccc(CN2CCN(C(=O)c3ccc4c(c3)OCO4)CC2)cn1`: the inhibition is -5.73%. Consider `COc1c(O)c2c3c(c1O)C(=O)[C@@]1(O)C(=C3C(C)=CC2=O)O[C@@H](C)C1(C)C`, for which the inhibition is 37.6% (active). On to `CC(=O)N1CCCCCC1C1CCN(c2ncccc2C#N)CC1` (configuration not stated), for which the inhibition is -19%.

For the compound `CN(CC(=O)Nc1cccc(C(F)(F)F)c1)Cc1nc2ccccc2c(=O)[nH]1`, the inhibition was -13.9%. As to `CC(C)Cc1noc(CN2CCC3(CC2)CC3c2nnc(-c3cccc(F)c3)o2)n1` (configuration not stated), the inhibition was 0.0905%. On to `Cc1ccc(F)cc1NC(=O)CN(C)Cc1ccc2c(c1)OCO2`, for which the inhibition was 1.53%.

Turning to `CC(C)c1ccc(NC(=O)CCC(=O)N(c2ccccc2)c2ccccc2)cc1`, the inhibition was 6.5%. With `C\C=C(/C=C(C)/C=C(C)/C=C/C=C(\C)C(=O)[C@]12O[C@H]1[C@@](O)(CCO)NC2=O)C(=O)OC` the figure was -48.6%; with `O=C(NC1CC1)c1nc(-c2ccc(-n3cccc3)cc2)no1`, 43.1% (active). Turning to `COc1ccc(-c2noc(-c3cccc(OCC(=O)NC(C)C)c3)n2)cc1`, the inhibition is -0.296%. With `Nc1nc(N)nc(CN2C(=O)NC(Cc3ccccc3)(c3ccccc3)C2=O)n1` (configuration not stated), the inhibition was -1.99%.

In the case of `Cc1ccc(-c2noc(-c3cccc(OCC(=O)N(C)C)c3)n2)cc1`, the inhibition is 50.7% (active). With `COc1cccc(-c2cc(C(=O)N3CCN(c4ccc(N5CCOCC5)nn4)CC3)[nH]n2)c1` the figure was 33.1% (active).

Turning to `Cc1oc(-c2ccccc2Cl)cc1C(=O)Nc1ccc(F)cc1`, the inhibition is -7.25%. For the compound `C[C@@H]1O[C@@H](OC2[C@H](Oc3cc(O)c4c(c3)OC(c3ccc(O)cc3)CC4=O)O[C@H](CO)[C@@H](O)[C@@H]2O)[C@H](O)[C@H](O)[C@H]1O` (some centres not stated), the inhibition is 0.6%.

As to `CC1CCN(S(=O)(=O)c2cccn(CC(=O)Nc3ccc(F)cc3)c2=O)CC1`, the inhibition was -5.61%.

On to `O=C(CN1CCC(c2nc(-c3ccccc3)no2)CC1)Nc1ccccc1`, for which the inhibition is -26.4%. With `Cc1cccc(-c2nc(Nc3ccc(O)cc3)c3ccccc3n2)c1` the figure was 69.2% (active). With `COc1ccc(-c2noc(CNC(=O)CCc3ccccc3)n2)cc1OC` the figure was 8.5%. With `CNC(=O)[C@@]12CCC3(CCN(C(=O)c4cc(C)on4)CC3)[C@@H]1CN(C)C2` the figure was 3.02%.

On to `CSCC[C@H](NC(=O)N1CCn2c1nc1ccccc12)C(=O)NCc1ccc2c(c1)OCO2`, for which the inhibition is 14.2%. With `COCCNC(=O)C(Cc1ccccc1)N1Cc2ccccc2C1=O` (configuration not stated) the figure was 4.85%. Then `CC(C)C(=O)Nc1nc2ccc(CCC(=O)Nc3ccc(F)cc3)cc2s1`, with 43.6% (active).

Consider `CN1CC2(COc3ccccc31)CN(S(=O)(=O)c1ccc3c(c1)OCO3)CCO2` (configuration not stated), for which the inhibition is -2.79%.

As for `O=CN1c2ccccc2NC(=O)CC1c1ccccc1` (configuration not stated), the inhibition was -3.98%. Take `Cc1ccccc1NS(=O)(=O)c1cc2c(cc1Cl)NC(=O)CO2`: the inhibition was 11.5%. Turning to `Cc1ccc(S(=O)(=O)N2Cc3ccccc3CN3C(=O)NC(=O)C3C2)cc1` (configuration not stated), the inhibition is 4.38%. Take `O=C1NCCCCC1NS(=O)(=O)c1ccc2c(c1)CCO2` (configuration not stated): the inhibition is 2.39%.

Take `COc1ccc(NS(=O)(=O)c2cc(NC(=O)CC(=O)c3ccc([N+](=O)[O-])cc3)ccc2C)cc1`: the inhibition is 39.9% (active).

Regarding `O=C1NC2(CCN(C(=O)Cc3ccccc3)CC2)Nc2cc(Cl)ccc21`, the inhibition is -2.47%.

In the case of `CNC(=O)c1sc2nccnc2c1C1CCN(c2ccncn2)CC1`, the inhibition was -8.22%. Consider `O=C(N[C@@H](C(=O)O)c1ccccc1)[C@@H](Cc1ccccc1)n1c(=O)[nH]c2ccccc2c1=O`, for which the inhibition was 9.14%.

As for `CC(CCc1ccccc1)NC(=O)c1cc2cc(Oc3ccccc3)ccc2[nH]1` (configuration not stated), the inhibition was 32.3% (active). Then `CCC1(C)Cc2c(sc3nc(SCC(=O)NCCc4ccccc4)nc(N)c23)CO1` (configuration not stated), with -6.11%; and `CCCc1nc2sc3c(N4CCC(C)CC4)ncnc3c2c2c1CCC2`, with -14.3%. Then `CC(NC(=O)c1ccc2ncnc(N3CCOCC3)c2c1)c1ccccc1` (configuration not stated), with 9.89%. Take `Cc1noc(-c2ccc3nnc(CC(=O)Nc4ccc(C)c(F)c4)n3c2)n1`: the inhibition was -2.57%. As for `COC(=O)c1cccc(N(C(=O)c2cnccn2)C(C(=O)NC2CCCCC2)c2ccc(OC)c(OC)c2)c1` (configuration not stated), the inhibition was -9.26%.

As for `O=C(Cn1cccc(S(=O)(=O)N2CCCC2)c1=O)Nc1ccccc1`, the inhibition was -38%. Take `Nn1c(SCC(=O)Nc2ccccc2F)nnc1-c1n[nH]c2c1CCC2`: the inhibition is 41.7% (active). Regarding `NC(=O)c1c(NC(=O)c2ccccc2Oc2ccccc2)sc2c1CCN(Cc1ccccc1)C2`, the inhibition was 30.4% (active).

On to `CCN1CCN(C2=Nc3c(Cl)cc(Cl)c4cccc2c34)CC1`, for which the inhibition was -158%. Then `CCOCCCNc1ncnc2c1sc1nc(N3CCOCC3)c3c(c12)CC(C)(C)OC3`, with -1.37%.

For `CN(CC(=O)Nc1ccc(F)cc1Cl)Cc1ccc2c(c1)OCO2`, the inhibition is -5.43%. Then `Cc1sc(NC(=O)c2ccccn2)nc1-c1ccc2c(c1)CCN2C(=O)C(C)C`, with -11.3%.
